Experiment [1] has as its target T1, Aspartate--tRNA(Asp/Asn) ligase (Mycobacterium tuberculosis (strain ATCC 25618 / H37Rv)) (UniProt P9WFW3). Note: in the data most compounds retested in dose-response had high values.
T1 sequence (whole entry): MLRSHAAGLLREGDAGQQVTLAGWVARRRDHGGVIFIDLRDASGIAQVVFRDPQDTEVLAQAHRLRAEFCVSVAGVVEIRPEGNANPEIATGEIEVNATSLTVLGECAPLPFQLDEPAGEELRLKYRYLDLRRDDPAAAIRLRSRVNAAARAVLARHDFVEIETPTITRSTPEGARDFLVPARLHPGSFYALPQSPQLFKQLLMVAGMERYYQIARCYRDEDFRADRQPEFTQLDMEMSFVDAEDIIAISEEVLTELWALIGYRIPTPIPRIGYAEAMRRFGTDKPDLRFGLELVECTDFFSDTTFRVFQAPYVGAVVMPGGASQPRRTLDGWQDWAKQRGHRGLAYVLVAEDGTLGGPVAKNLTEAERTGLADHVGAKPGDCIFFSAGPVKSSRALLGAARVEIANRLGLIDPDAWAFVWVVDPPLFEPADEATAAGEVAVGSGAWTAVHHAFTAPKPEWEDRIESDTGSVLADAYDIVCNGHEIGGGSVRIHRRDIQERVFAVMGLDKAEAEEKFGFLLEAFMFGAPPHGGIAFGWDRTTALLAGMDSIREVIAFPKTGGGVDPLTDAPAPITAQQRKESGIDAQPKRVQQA
The experiment in a line: Assay for Asp RNA synthetase-1 from Mycobacterium tuberculosis. In kind it is functional. Also on record: scale not given: direction of the effect not stated beside the values. As to conditions: 30 µM.

The target in experiment [2] is Shiga toxin 2 (Escherichia coli O157:H7) (UniProt P09385+P09386). The experiment in a line: E. coli 0.157:H7 Shiga Toxin SOP - stx2 screening assay. Format: functional. Also on record: scale not given: direction of the effect not stated beside the values. As to conditions: 30 µM.

Molecules are shown by their SMILES.

`COCCN1C(=O)C[C@H]2[C@H]1CCN2Cc1cccc(C#N)c1`: the Percent Effect in experiment [1] is -5.22%; in experiment [2] it was -7.15%.
For `Cc1noc(C)c1-c1cnc(CC2CCN(C(=O)c3cc[nH]n3)C2)cn1` (stereo not given) the same measures were 4.09% and 7.65%.
In the case of `CC(=O)N1CCN(C)CC(COCc2ccccc2)C1` (stereo not given), the results for the Percent Effect in experiment [1] and in experiment [2] were -1.62% and -22.4%, respectively.
For `CC(C)NC(=O)Nc1ccc(CS(=O)(=O)C(C)(C)C)cc1`, in that order: 0.689% and 0.4%.
With `Cc1cccc(N2CCN(CCNC(=O)C(C)n3cncn3)CC2)c1` (stereo not given), the Percent Effect was 2.75% in experiment [1] and 15.6% in experiment [2].
For `N#Cc1ccc(CN2CCN(C(=O)c3cc(C4CC4)[nH]n3)CC2)cc1`, in that order: -2.71% and -17.1%.
For `CN1CC(=O)N(c2ccsc2)CC12CCN(C(=O)c1ccccc1)C2` (stereo not given) the same measures were 2.85% and -3.66%.
For `O=C([C@H]1C[C@@H]2CCN(C3CCOCC3)C[C@@H]2O1)N1CCOCC1` the same measures were 1.17% and -10.3%.
Turning to `Fc1cccc(-c2nc(CN3CCOC(Cn4cccn4)C3)co2)c1` (stereo not given), the figures for the Percent Effect in experiment [1] and in experiment [2] were 2.49% and 24.3%, respectively.
With `Cc1cc(C[C@@H]2CCC[C@H]2NCc2cc(C)c(O)c(C)c2)on1`, the Percent Effect in experiment [1] is 2.31%; in experiment [2] it was -2.65%.
Regarding `CC(=O)c1sc(Nc2ccc(Cl)cn2)nc1C`, the Percent Effect was 6.71% in experiment [1] and -4.07% in experiment [2].
For `O=C(c1cccnc1)N1CCC2(CC1)CCN(c1ccsc1)C2=O` the same measures were 3.8% and -6.67%.
For `CC(C)c1nc(C(=O)N2CCOCC2CC(=O)c2ccco2)c[nH]1` (stereo not given) the same measures were -0.629% and -1.83%.
In the case of `Cc1cc(-c2nnc(SCC(=O)O)n2C(C)c2ccccc2)nn1C` (stereo not given), the Percent Effect amounted to 2.15% in experiment [1] and 2.98% in experiment [2].
For `CN1[C@H](Cn2cccn2)C[C@@H]2CN(C(=O)Cc3cccs3)CC[C@@H]21`, in that order: 3.12% and -12.8%.
For `CC1CCN(S(=O)(=O)NCCCn2cncn2)CC1` the same measures were -2.66% and -6.63%.
In the case of `Cc1ccc(-c2nc(CN3CCN(S(=O)(=O)N(C)C)CC3)cs2)o1`, the Percent Effect in experiment [1] is 2.34%; in experiment [2], -12.2%.
For `Cc1nc(N2CCCCC2)ncc1-c1cc(O)[nH]n1` the same measures were -0.348% and -1.17%.
Regarding `Clc1ccc2oc(C3CCN(Cc4cccnc4)CC3)nc2c1`, the Percent Effect in experiment [1] was 1.26%; in experiment [2], -46.7%.
For `COC(=O)c1ccc(S(=O)(=O)NCc2cccnc2N(C)C)cc1` the same measures were -3.4% and 12%.
Take `Cc1n[nH]c(C)c1C1COCCN1C(=O)c1ccccc1` (stereo not given): the Percent Effect was 2.68% in experiment [1] and -26% in experiment [2].
On to `Cc1nn(C)c2c(N3CCN(C(=O)c4ccccc4)CC3)ncnc12`, for which the Percent Effect in experiment [1] was 0.348%; in experiment [2], -28.7%.
On to `O=C(c1cnco1)N1C[C@@H]2CC[C@H](Oc3ccccc3F)[C@@H]2C1`, for which the values for the Percent Effect in experiment [1] and in experiment [2] were -1.03% and -75.8%, respectively.
Consider `CC(C)c1nc2n(n1)CC(NCc1ccncc1)CC2` (stereo not given), for which the values for the Percent Effect in experiment [1] and in experiment [2] were -2.1% and -1.1%, respectively.
For `Cc1ncc(S(C)(=O)=O)c(C2CCCNC2)n1` (stereo not given) the same measures were 0.276% and -2.77%.
As for `CN(Cc1ccco1)[C@@H]1CN(Cc2ccc(F)cc2)C[C@@H]2CCCO[C@@H]21`, the Percent Effect in experiment [1] was determined as 6.12%; in experiment [2], 7.23%.
On to `CC(C)c1nn(C)c(N2CCOCC2)c1CNCC(=O)N(C)C`, for which the values for the Percent Effect in experiment [1] and in experiment [2] were -4.92% and -14.4%, respectively.
For `CC(O)CN1CCN(C(=O)c2ccc(Cn3cccc3)cc2)CC1` (stereo not given) the same measures were 11% and 19.4%.
For `Cc1nc(CN2CCN(Cc3nccn3C)CC2)no1`, the Percent Effect in experiment [1] was -3.87%; in experiment [2], 6.4%.
On to `Cc1ccc(C(=O)N2C[C@@H]3OCCN(CCN4CCCC4)[C@@H]3C2)cn1`, for which the Percent Effect is -1.02% in experiment [1] and 3.78% in experiment [2].
For `Cc1cc(=O)n(CC(=O)Nc2ccc(C(N)=O)cc2)nc1C` the same measures were -0.0781% and -33%.
For `Cc1cc(CN2CC[C@H]3C[C@H](C(=O)N4CCC(C)CC4)O[C@H]3C2)no1` the same measures were 1.91% and 0.444%.
For `CC(=O)N1CCCN(C(=O)NCCc2ccc(Cl)s2)CC1`, in that order: -3.04% and -19.8%.
As for `N#Cc1ccc(N2CCCN(C(=O)CC3CCCO3)CC2)cc1` (stereo not given), the Percent Effect was 4.84% in experiment [1] and 11.8% in experiment [2].
Regarding `CN1[C@@H](C(=O)NCC2CC2)C[C@@H]2CN(Cc3ccco3)C[C@@H]21`, the Percent Effect in experiment [1] was 2.69%; in experiment [2] it was -1.45%.
As to `CC1CN(C(=O)CN(Cc2ccccc2Br)C2CC2)CCO1` (stereo not given), the Percent Effect in experiment [1] is 2.59%; in experiment [2] it was 29.2%.
Take `COc1c(C)cnc(CN2CCC(N(C)C(C)C(N)=O)CC2)c1C` (stereo not given): the Percent Effect in experiment [1] was -3.49%; in experiment [2], -5%.
For `CN1CCN(C(=O)NC2CC2)Cc2cccnc21` the same measures were 8.44% and -32.5%.
On to `Cc1cnn(CC2CN(CC(=O)N(C)c3nccs3)CCO2)c1` (stereo not given), for which the Percent Effect is -6.72% in experiment [1] and 11% in experiment [2].
For `Clc1ccccc1C1(c2ccnc(-c3ccncc3)n2)CCNCC1` the same measures were 0.832% and -43.2%.
For `CCc1cc(C(=O)N2CCC(Nc3ccc(C)nn3)CC2)sc1C` the same measures were -2.1% and -27.9%.
For `CCn1ncc2c1CCCC2NCc1cccc2c1OCCO2` (stereo not given), the Percent Effect in experiment [1] was -2.02%; in experiment [2], -6.1%.
For the molecule `CC(C)N1CCO[C@H]2CN(C(=O)c3ccc(N(C)C)cc3)C[C@H]21`, the Percent Effect in experiment [1] is 2.49%; in experiment [2], -4.13%.
For `Cc1ccc2c(ccn2CCC(=O)NC[C@@H]2CCCN3CCCC[C@H]23)c1`, the Percent Effect in experiment [1] was -0.958%; in experiment [2], -5.27%.
For `CN(CCc1ccccc1)c1cnn(CC(=O)N2CCSCC2)c(=O)c1` the same measures were 8.28% and -15.1%.
